According to PubChem BioAssay (EPA / NIEHS):
Calls of active or inactive are those of the source. Rule for the calls: active = hit-call score of the fitted dose curve at least 0.9, where 1 is the maximum; inactive = score below 0.9.

These molecules were tested on CYP2C8 (gene 1558) (assay: LTEA_HepaRG_CYP2C8: Life Technologies and Expression Analysis (LTEA) Assay for CYP2C8 using HepaRG (AID 2283483)). Conditions: mRNA level, 48 h; actives raise or lower the signal.
Protocol: LTEA_HepaRG is a cell based, multiplexed-readout assay that uses HepaRG, a human liver cell line, with measurements taken at 48 hours after chemical dosing on a 96-well plate.LTEA_HepaRG_CYP2C8 is one of 102 assay component(s) measured in the LTEA HepaRG cell culture assay. It is a marker of NR mediated metabolism.Data from the assay component LTEA_HepaRG_CYP2C8 was analyzed into 1 endpoint. This assay endpoint, LTEA_HepaRG_CYP2C8, was analyzed with bidirectional fitting relative to DMSO as the negative control and baseline of activity. Using a type of inducible reporter, measures of mRNA induction for gain or loss-of-signal activity can be used to understand regulation of transcription factor activity. To generalize the intended target to other relatable targets, this assay endpoint is annotated to the cyp intended target family, where the subfamily is xenobiotic metabolism.
A total of 1060 chemcials from the ToxCast library were tested in eight-point concentration-response experiments. Cell culture and cytotoxicity assays were conducted at Thermo Fisher Scientific's Custom Services facility (Madison, WI). A single lot of human HepaRG cells (Thermo Fisher Scientific, Frederick, MD) was used for the cell culture experiments. 96-well format collagen type I coated plates of human HepaRG cells were prepared using established methods. Briefly, cryopreserved HepaRG cells were thawed, plated at a density of approximately 100,000 cells/well in HepaRG Thaw, Plate, and General Purpose media (HPRG770, Thermo Fisher Scientific), and incubated for 48 hours. 0.5% DMSO was selected as vehicle control to balance the requisite need of DMSO in HepaRG cultures to maintain differentiation (for example, baseline metabolism, proportions of hepatocytes vs. cholangiocytes), while enabling further hepatic receptor pathway activation (for example, PXR and CAR) in response to chemical exposure. 48 hours after plating, the culture medium was replaced with HepaRG Serum-Free Incudtion Media. Cells were exposed to each test chemical in duplicate and maintained in CO2 incubators for another 48 hours. Chemical plates were thawed to room temperature and 200x concentrations of treatment groups were prepared. 8-point conentration-reponse curves were made with the highest exposure at 100 uM, followed by half-log dilutions, all in 0.5% DMSO. Each test plate contained variouse controls, induction positive controls (1mM phenobarbital), cytotoxicity positive controls ([…] aflatoxin B1), vehicle controls (0.5% DMSO), and total lysis controls (0.5% DMSO). Cell morphology images were taken using an Essen IncuCyte FLR automated microscope, with six 96-well plates imaged in about 24 minutes. Images were captured and exported and JPEG files. Spent culture media was transfered to black-well plates for the LDH assay, and remaining media was sorted at -80 C for later use. Cells were treated with RLT buffer and frozen until shipped for gene expression analysis. Total RNA was isolated from the cell suspension in 75 uL of Buffer RLT (Qiagen, Germantown, MD 20874) by Quintiles/Expression Analysis (Durham, NC) using a custom isolation procedure. Total RNA from each plate well was transferred to a preamplification plate. Fluidigm's 96.96 Dynamic ArrayTM (Fluidigm, Amsterdam, the Netherlands) technology was used for gene expression analyses by quantitative reverse transcription polymerase chain reaction (qRT-PCR, performed by Quintiles/Expression Analysis, Durham, NC)89. Standard TaqManTM Assays (Applied Biosystems/ThermoFisher Scientific, Foster City, CA) were used to assess the expression of 93 genes selected based on their selectivity and sensitivity to important hepatic receptors known to be modulated by environmental chemicals; importance in human hepatocyte functionality; and hepatotoxicity. […]
In the case of `CCOP(=S)(OCC)SCCSCC`, the outcome is reported as “inactive”.
With `CCOP(=O)(NC(C)C)Oc1ccc(SC)c(C)c1` (stereo not given) the outcome was “inactive”.
For `CC1=NNC(=O)N(/N=C/c2cccnc2)C1`, the outcome was “inactive”.
For `CCC(CC)Nc1c([N+](=O)[O-])cc(C)c(C)c1[N+](=O)[O-]`, the outcome was “inactive”.
`CN(C)NC(=O)CCC(=O)O` was tested, and the outcome was “inactive”.
In the case of `CC(C1CC1)C(O)(Cn1cncn1)c1ccc(Cl)cc1` (stereo not given), the AC50 is reported as 0.327 µM (active).
For `CCOC(=O)COc1cc(-c2nn(C)c(OC(F)F)c2Cl)c(F)cc1Cl`, the AC50 was 50 µM (active).
With `CC(Oc1cccc(Cl)c1)C(=O)O` (stereo not given) the AC50 was 14.4 µM (active).
In the case of `CCOP(=S)(OCC)OC(Cl)C(Cl)(Cl)Cl` (stereo not given), the outcome is reported as “inactive”.
In the case of `CCC(=NOC/C=C/Cl)C1=C(O)CC(C2CCOCC2)CC1=O` (stereo not given), the outcome is reported as “inactive”.
With `COP(=O)(OC)SCn1c(=O)oc2cc(Cl)cnc21` the outcome was “inactive”.
For `CNC(=O)Oc1cccc2c1OC(C)(C)O2`, the outcome was “inactive”.
For `CC(=NC#N)N(C)Cc1ccc(Cl)nc1`, the AC50 was 50 µM (active).
With `CSC1=N[C@@](C)(c2ccccc2)C(=O)N1Nc1ccccc1` the AC50 was 34.6 µM (active).
With `COc1cc(OC)nc(Sc2cccc(Cl)c2C(=O)O)n1` the outcome was “inactive”.
With `CCOP(=O)(OCC)Oc1cc(C)nc(C(C)C)n1` the outcome was “inactive”.
With `C[N+]1(C)CCCCC1` the outcome was “inactive”.
With `CCCSP(=O)(OCC)SCCC` the AC50 was 5.47 µM (active).
With `CC(COc1ccc(Oc2ccccc2)cc1)Oc1ccccn1` (stereo not given) the outcome was “inactive”.
For `CC1(C(=O)Nc2ccc(O)c(Cl)c2Cl)CCCCC1`, the outcome was “inactive”.
For `CCCCN(CC)c1c([N+](=O)[O-])cc(C(F)(F)F)cc1[N+](=O)[O-]`, the outcome was “inactive”.
For `C#CC(C)(C)NC(=O)c1cc(Cl)cc(Cl)c1`, the outcome was “inactive”.
With `CON=C(C(=O)OC)c1ccccc1CON=C(C)c1cccc(C(F)(F)F)c1` the outcome was “inactive”.
`CCOC(=O)CC(SP(=O)(OC)OC)C(=O)OCC` (stereo not given) was tested, and the outcome was “inactive”.
`COc1ccc(C(=CC(=O)N2CCOCC2)c2ccc(Cl)cc2)cc1OC` was tested, and the AC50 was 10.4 µM (active).
For `CCOP(=S)(OCC)Oc1cc(C)nc(C(C)C)n1`, the outcome was “inactive”.
`CC[C@H](C)[C@H]1O[C@]2(C=C[C@@H]1C)C[C@@H]1C[C@@H](C/C=C(\C)[C@@H](O[C@H]3C[C@H](OC)[C@@H](O[C@H]4C[C@H](OC)[C@@H](NC)[C@H](C)O4)[C@H](C)O3)[C@@H](C)/C=C/C=C3\CO[C@@H]4[C@H](O)C(C)=C[C@@H](C(=O)O1)[C@]34O)O2` was tested, and the outcome was “inactive”.
`CCC(=O)Nc1ccc(Cl)c(Cl)c1` was tested, and the outcome was “inactive”.
`O=[N+]([O-])c1cc(C(F)(F)F)c(Cl)c([N+](=O)[O-])c1Nc1ncc(C(F)(F)F)cc1Cl` was tested, and the AC50 was 26.8 µM (active).
`CSc1nc(NC(C)C)nc(NC(C)C)n1` was tested, and the outcome was “inactive”.
With `CC(C)=CC1C(C(=O)OCN2C(=O)C3=C(CCCC3)C2=O)C1(C)C` (stereo not given) the outcome was “inactive”.
For `CCCCOC(=O)[C@@H](C)Oc1ccc(Oc2ccc(C#N)cc2F)cc1`, the outcome was “inactive”.
`Cc1ccn2nc(S(=O)(=O)Nc3c(F)cccc3F)nc2n1` was tested, and the outcome was “inactive”.
For `C#CCC1=C(C)C(OC(=O)C2C(C=C(C)C)C2(C)C)CC1=O` (stereo not given), the outcome was “inactive”.
With `CN(C)C(=O)Nc1cccc(C(F)(F)F)c1` the AC50 was 12.1 µM (active).
In the case of `CN1COCN(Cc2cnc(Cl)s2)C1=N[N+](=O)[O-]`, the outcome is reported as “inactive”.
`C=C(C)[C@H]1Cc2c(ccc3c2O[C@@H]2COc4cc(OC)c(OC)cc4[C@@H]2C3=O)O1` was tested, and the AC50 was 1.36 µM (active).
`COP(=O)(OC)OC(Br)C(Cl)(Cl)Br` (stereo not given) was tested, and the outcome was “inactive”.
With `COP(=O)(NC(C)=O)SC` (stereo not given) the outcome was “inactive”.
In the case of `S=C1NCCN1`, the outcome is reported as “inactive”.
